PubChem BioAssay (Tox21)
Results filed as inconclusive are left out. Activity calls are given as the source filed them. Calls come from the whole dose curve.

target: Acetylcholinesterase (Homo sapiens) (UniProt P22303); test: Acetylcholinesterase (AChE) small molecule antagonists: colormetric cell-based qHTS assay (AID 1347395); conditions: SH-SY5Y cells AChE activity, colorimetric (Ellman); series mostly up to 115 µM; activity, negative = inhibition: at the top concentration; note: nearly all actives have a fitted effect of over 30% in size
Sequence (P22303 whole entry, looked up): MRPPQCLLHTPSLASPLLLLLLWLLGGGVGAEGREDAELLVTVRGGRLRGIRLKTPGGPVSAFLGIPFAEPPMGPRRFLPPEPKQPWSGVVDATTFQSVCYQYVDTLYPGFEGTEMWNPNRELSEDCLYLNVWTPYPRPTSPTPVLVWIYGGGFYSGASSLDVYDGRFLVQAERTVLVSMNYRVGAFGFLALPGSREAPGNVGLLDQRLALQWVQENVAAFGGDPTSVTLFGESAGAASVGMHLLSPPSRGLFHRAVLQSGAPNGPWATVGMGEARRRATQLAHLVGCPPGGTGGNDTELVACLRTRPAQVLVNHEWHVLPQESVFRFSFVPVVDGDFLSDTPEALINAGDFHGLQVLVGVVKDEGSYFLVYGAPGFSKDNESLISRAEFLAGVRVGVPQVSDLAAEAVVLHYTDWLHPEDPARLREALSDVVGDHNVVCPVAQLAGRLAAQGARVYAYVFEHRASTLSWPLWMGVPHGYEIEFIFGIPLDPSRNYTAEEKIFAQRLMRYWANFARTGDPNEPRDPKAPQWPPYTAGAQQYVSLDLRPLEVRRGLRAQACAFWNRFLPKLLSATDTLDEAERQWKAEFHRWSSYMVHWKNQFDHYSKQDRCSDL
In short: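 Endogenous AChE of human neuroblastoma SH-SY5Y cells was measured with an Ellman-type DTNB/acetylthiocholine mix. Compound pretreatment lasted 30 min at 37 C; substrate reaction ran 90 min at 37 C.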
% is set by controls: 0 for no effect and ±100 for the full control effect; potency is the fitted concentration of half-maximal effect.

Compound | activity, negative = inhibition | Potency
COc1ccc(C(=O)Nc2nc3ccccc3c(NCc3ccccc3)c2C#N)cc1 | 0.606% (inactive) | 
O=C(O)c1ccc2c(c1)nc(C(=O)NC1CCN(C3CC3)CC1)n2Cc1cc(-c2ccc(Cl)s2)on1 | -6.96% [at 23.6 µM] (inactive) | 
C=C(C)C(=O)OCCOCCOC(=O)C(=C)C | -0.746% (inactive) | 
Cc1ccc(Nc2ccc(O)c3c2C(=O)c2ccccc2C3=O)cc1 | 0% (inactive) | 
CC1CC(=O)CC(C)(C)C1 (centres undefined) | -0.316% (inactive) | 
COCCc1ccccn1 | -0.63% [at 52.9 µM] (inactive) | 
NS(=O)(=O)c1ccccc1Cl | -1.45% (inactive) | 
CCCCC/C=C/CC1CC(=O)OC1=O (centres undefined) | 0.242% (inactive) | 
CCCN(CCC)C(=O)C(CCC(=O)O)NC(=O)c1ccccc1 (centres undefined) | -1.67% [at 52.9 µM] (inactive) | 
CC(=O)Nc1ccc(S(=O)(=O)Cl)cc1 | 0.733% (inactive) | 
Cc1cccc(C)c1NC(=O)c1ccccc1C(=O)O | 1.52% [at 52.9 µM] (inactive) | 
C#C[C@]1(OC(C)=O)CC[C@H]2[C@@H]3CCC4=C[C@@H](OC(C)=O)CC[C@@H]4[C@H]3CC[C@@]21C | -2.86% [at 52.9 µM] (inactive) | 
O=C(CO)[C@@H](O)[C@H](O)[C@@H](O)CO | 1.67% [at 52.9 µM] (inactive) | 
CC(=O)OC(C)(C)Cc1ccccc1 | 3.27% (inactive) | 
C[C@H](CCC(=O)O)[C@H]1CC[C@H]2[C@@H]3[C@H](O)C[C@@H]4C[C@H](O)CC[C@]4(C)[C@H]3C[C@H](O)[C@]12C | 4.34% [at 52.9 µM] (inactive) | 
CCCCCCCCCCCCCCCCCC(=O)OCCCCCCCCCCCCCC(C)C | -3.54% (inactive) | 
CC(=O)Nc1ccc(S(=O)(=O)Nc2cc(C)on2)cc1 | 1.02% [at 52.9 µM] (inactive) | 
COC(=O)c1ccc(OC)cc1 | 1.62% (inactive) | 
CN(C)c1ccc(SC#N)cc1 | 0.841% (inactive) | 
CC(=O)OCC(=O)Nc1cc(C#N)cc(NC(=O)COC(C)=O)c1Cl | -3.11% [at 52.9 µM] (inactive) | 

Compound | activity, negative = inhibition | Potency
CCCCCCCCCCOCC(O)CN (centres undefined) | -1.24% [at 52.9 µM] (inactive) | 
CCCCCCCCCCCCCCCCOP(=O)([O-])OCC[N+](C)(C)C | 0.91% [at 52.9 µM] (inactive) | 
N#CCCCC(C#N)CCC#N (centres undefined) | 1.21% (inactive) | 
CC(=O)OCC(=O)[C@@]1(O)CC[C@H]2[C@@H]3CCC4=CC(=O)C=C[C@]4(C)[C@@]3(F)[C@@H](O)C[C@@]21C | 3.31% [at 52.9 µM] (inactive) | 
CCC(C)COC(=O)CC(C)C (centres undefined) | 1.68% (inactive) | 
CC=O |  | 41.8 µM (active)
CCCCCCCCCCCCCCCC/C=C/C1CC(=O)OC1=O (centres undefined) | -1.19% [at 52.9 µM] (inactive) | 
COc1ccnc(CS(=O)c2nc3cc(OC(F)F)ccc3[nH]2)c1OC (centres undefined) | -1.47% (inactive) | 
C[C@H]1O[C@@H](O[C@H]2CC[C@@]3(C)[C@H](CC[C@@H]4[C@@H]3C[C@@H](O)[C@]3(C)[C@@H](C5=CC(=O)OC5)CC[C@]43O)C2)C[C@H](O)[C@@H]1O[C@H]1C[C@H](O)[C@H](O[C@H]2C[C@H](O)[C@H](O[C@@H]3O[C@H](CO)[C@@H](O)[C@H](O)[C@H]3O)[C@@H](C)O2)[C@@H](C)O1 | 1.09% [at 52.9 µM] (inactive) | 
CC1=CCC(C(C)C)C=C1 (centres undefined) | 1.11% (inactive) | 
C[C@H]1c2cccc(O)c2C(O)=C2C(=O)[C@]3(O)C(O)=C(C(N)=O)C(=O)[C@@H](N(C)C)[C@@H]3[C@@H](O)[C@@H]21 | 6.3% [at 52.9 µM] (inactive) | 
OC1CCC(C2CCCCC2)CC1 (centres undefined) | 0.0882% (inactive) | 
CCOC(=O)Nc1ccc2c(c1)N(C(=O)CCN1CCOCC1)c1ccccc1S2 | -0.763% [at 52.9 µM] (inactive) | 
CC(C)CC(O)CC(C)C | -1.36% (inactive) | 
Cc1ccc(C(C)c2ccc(C)c(C)c2)cc1C | 0.0032% (inactive) | 
COc1c(N2CCNC(C)C2)c(F)cc2c(=O)c(C(=O)O)cn(C3CC3)c12 (centres undefined) | 2.22% [at 52.9 µM] (inactive) | 
CC(COc1ccccc1)NC(C)C(O)c1ccc(O)cc1 (centres undefined) | -0.132% [at 52.9 µM] (inactive) | 
CCOc1ccccc1OCC | 0.421% (inactive) | 
Clc1ccnc(Cl)n1 | 0.679% (inactive) | 
